Screen size: about 16,000 compounds; about 2,600 (16%) were called active. Not shown: some 20% with an inconclusive outcome. A selection follows. Unmarked numbers belong to inactive results. Calls come from the whole dose curve; as a rule, active = well fitted curve in the direction sought with a large enough effect; inconclusive = small, poorly fitted or top-dose-only effect, or effect the other way; inactive = no such curve, though single readings can be large or run the other way.
target: Cytochrome P450 2D6 (Homo sapiens) (UniProt P10635); test: Cytochrome panel assay with activity outcomes; details: recombinant CYP, pro-luciferin dealkylation, luminescence, p450-cyp2d6; series mostly up to 57.1 µM; activity, negative = inhibition: at the top concentration
Sequence (P10635 whole entry, looked up): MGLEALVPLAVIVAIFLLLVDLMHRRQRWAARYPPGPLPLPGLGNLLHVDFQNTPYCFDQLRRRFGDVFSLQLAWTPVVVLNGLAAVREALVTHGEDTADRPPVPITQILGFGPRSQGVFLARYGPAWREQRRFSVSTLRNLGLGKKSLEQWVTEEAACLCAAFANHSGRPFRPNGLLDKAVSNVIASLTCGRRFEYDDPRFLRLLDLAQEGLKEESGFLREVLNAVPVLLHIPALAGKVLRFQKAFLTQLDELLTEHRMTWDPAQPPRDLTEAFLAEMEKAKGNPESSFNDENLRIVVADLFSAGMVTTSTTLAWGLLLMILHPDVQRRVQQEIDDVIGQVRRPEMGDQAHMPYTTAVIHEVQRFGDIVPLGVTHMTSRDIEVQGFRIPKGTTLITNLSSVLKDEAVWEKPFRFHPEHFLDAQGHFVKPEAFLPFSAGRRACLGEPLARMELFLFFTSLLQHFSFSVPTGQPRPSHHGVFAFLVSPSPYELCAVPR
% is set by controls: 0 for no effect and ±100 for the full control effect.

In order of falling “activity, negative = inhibition” value:
1. Cc1ccc(C)c(Cn2cnc3c(cnn3C(C)(C)C)c2=O)c1  29.5%
2. Cc1ccc(/C=N\NC(=O)c2cc(OCC(F)(F)F)ccc2OCC(F)(F)F)cc1  21.6%
3. COC(=O)c1cc(OC)c(OC)cc1NC(=S)N1CCCCC1  19.7%
4. CSc1nc2n(n1)C(c1cccc(F)c1)C(C(=O)Nc1ccc(C)cc1C)=C(C)N2 (stereo not given)  15.7%
5. O=C(O)/C=C/c1cn(-c2ncc(C(F)(F)F)cc2Cl)c2ccccc12  14.4%
6. N#Cc1cccc(-c2nc3cnc(N4CCOCC4)nc3n(C[C@H]3CCCO3)c2=O)c1  12.8%
7. COc1ccccc1N1CCN(c2nc3c(C)cccn3c(=O)c2C=O)CC1  12.4%
8. COc1ccc2c(c1)-c1ccccc1S(=O)(=O)N2C(C)=O  9.83%
9. CCC(Sc1ncccc1C(=O)O)C(=O)N1CCOCC1 (stereo not given)  8.57%
10. CCC(C)NC(=O)C1CCCN(C(=O)NC2CCCCC2)C1 (stereo not given)  7.72%
11. N#Cc1ccc(CN2CCCC3(CCN(C(=O)c4ccncc4)CC3)C2)cc1  7.01%
12. Cc1nc2cnc(N3CCN(C)CC3)nc2n(-c2ccccc2)c1=O  5.68%
13. COc1ccccc1-n1c(SCC(=O)N2CCCC2)nc2cccnc21  5.52%
14. COc1cccc(C2C(C(=O)c3cc4ccccc4o3)=C(O)C(=O)N2c2cc(C)on2)c1OC (stereo not given)  5.26%
15. N#Cc1cccc(NC(=O)N2CCCC3(CCN(C(=O)c4ccco4)CC3)C2)c1  3.93%
16. O=c1cnc2cnc(Nc3ccccc3)nc2n1C1CC1  3.9%
17. O=c1c(-c2ccc(F)cc2)nc2cncnc2n1C1CC1  3.81%
18. Cn1c(=O)c(-c2ccccc2)nc2cnc(OCc3ccccc3)nc21  3.17%
19. O=C(c1cccc(F)c1)N1CCC2(CCCN(Cc3nccs3)C2)CC1  2.76%
20. Cc1c(-c2ccc(O)cc2)nn(-c2ccc(O)cc2)c1-c1ccc(OCCN2CCCCC2)cc1  2.1%
21. CCOC(=O)c1c(NC(=O)Cn2nc([N+](=O)[O-])c(Br)c2C)sc2c1CCC(C)C2 (stereo not given)  1.74%
22. COc1cccc(Cn2c(=O)c(-c3cccs3)nc3cnc(OCc4ccccc4)nc32)c1  1.18%
23. Cc1nc2cnc(N(C)C)nc2n(-c2ccccc2)c1=O  0.658%
24. Cc1nc2ccccn2c1/C(O)=C1\C(=O)C(=O)N(CCCn2ccnc2)C1c1ccncc1 (stereo not given)  0.65%
25. COc1cc(=O)n2c(n1)SCCC2  0.218%
26. O=c1c(-c2ccccc2)nc2cncnc2n1C1CC1  -0.578%
27. CCOC(=O)C1CCN(C(=O)c2ccccc2NC(C)=O)CC1  -0.841%
28. O=C(c1ccncc1)N1CCC2(CCCN(Cc3ccccc3)C2)CC1  -1.35%
29. O=[N+]([O-])c1ccc(N2CCCCC2)c(Cl)c1N1CCCCC1  -2.02%
30. COc1ccc(C2=NOC(C(=O)Nc3ccc(C(C)=O)cc3)C2)cc1OC (stereo not given)  -2.71%
31. CCOC(=O)N1CCC(NC(=O)CS(=O)(=O)Cc2nc(-c3cccc(OC)c3)oc2C)CC1  -3.13%
32. NS(=O)(=O)Cc1noc2ccccc12  -3.15%
33. CCCCOc1ccccc1N  -4.34%
34. O=C(Nc1cccc2nsnc12)c1ccc(-c2cccc(Cl)c2)o1  -5.52%
35. CC(C)CNS(=O)(=O)c1cc(C(=O)N2CC(C)OC(C)C2)c(Cl)cc1Cl (stereo not given)  -5.68%
36. Cc1nc2cnc(Oc3cccc(Cl)c3)nc2n(CCC#N)c1=O  -5.99%
37. CC(C)(C)C(=O)Nc1nnc(SCC(=O)NCc2cccs2)s1  -6.28%
38. N#Cc1ccc(CN2CCCC3(CCN(C(=O)c4cccc(F)c4)CC3)C2)cc1  -6.36%
39. CCOC(=O)C1=C(O)/C(=C/c2cc(OC)c(OC)c(OC)c2)N=C1C  -6.74%
40. COc1ccccc1N1CCN(C[C@@H]2CN3C(=O)N(C)c4ccccc4C3=N2)CC1  -6.92%
41. N#Cc1ccccc1NC(=O)Nc1cccs1  -7.31%
42. Cc1noc(C)c1C(=O)N1CCC[C@@]2(CCN(c3ncccn3)C2)C1  -8.25%
43. O=C(CCNC(=O)c1ccc(Br)o1)NCc1ccccn1  -9.12%
44. CC1(C)Cc2c(C#N)c(SCc3ccccc3)nc(N3CCOCC3)c2CO1  -9.2%
45. CCN(CC)c1ccc(NC(=O)c2cccnc2)c(C)c1  -9.57%
46. O=C(c1ccco1)N1CCC2(CCCN(Cc3ccccc3)C2)CC1  -9.7%
47. COCCNc1nc(-c2cccc(NS(C)(=O)=O)c2)nc2ccccc12  -10.2%
48. COc1cc(C(=O)OCC(=O)Nc2cc(C)on2)cc(OC)c1OC  -10.6%
49. COc1cccc(-c2nc(NC3CCNCC3)c3ccccc3n2)c1  -11.3%
50. O=C(NC(=S)Nc1cccc(Cl)c1N1CCCCC1)c1cccs1  -11.5%
51. COc1ccc(C(=O)N2CCC3(CCN(Cc4ccc(C#N)cc4)CC3)CC2)cc1  -12.8%
52. CCCC(=O)Nc1nnc(SCC(=O)NCc2cccs2)s1  -15.3%
53. Cc1nc2cnc(N3CCNCC3)nc2n(Cc2ccc(F)cc2)c1=O  -15.6%
54. COc1cccc(OCC(=O)NN=C2c3ccccc3-c3ccccc32)c1  -15.9%
55. CC12c3ccccc3C(c3ccccc31)C1C(=O)N(Cc3cccnc3)C(=O)C12 (stereo not given)  -16.3%
56. CCCCOC(=O)c1ccc(NC(=S)NC(=O)c2c(Cl)cnn2C)cc1  -16.6%
57. CCOC(=O)c1cnn(-c2ccccc2)c1-n1cccc1C(=O)C(=O)Nc1ccccc1C(F)(F)F  -17.5%
58. CN(C)/C=C/C(=O)c1ccc(Cl)cc1  -18.2%
59. Cc1cccc(NC(=S)NC(=O)c2cccs2)n1  -19.6%
60. COc1ccc(NC(=O)N(C2CCCCC2)C(C)c2cccnc2)c(OC)c1 (stereo not given)  -19.7%
61. Cc1cc(OC(=O)c2ccccc2Br)cc(=O)n1C  -19.7%
62. O=C1CCN(S(=O)(=O)c2ccccc2)N1  -21.2%
63. CCN(CC)CCNC(=O)c1ccc(Cl)c(S(=O)(=O)Nc2ccccc2OC)c1  -21.3%
64. O=C(CCc1nc2ccccc2c(=O)[nH]1)OCC(=O)N1CCN(S(=O)(=O)c2ccccc2)CC1  -21.3%
65. CCCn1nnc(NC(=O)c2ccc(-c3cccc(Cl)c3)o2)n1  -22.4%
66. N#C/C(=C\c1cccs1)C(=O)NCC1CCCO1 (stereo not given)  -25.9%

In the case of `CC1CCN(c2ccccc2NC(=S)NC(=O)c2cccs2)CC1`, the AC50 is reported as 0.2 µM (active).
`COC(=O)c1sccc1-c1ccc(C(=O)Nc2cccc(Cl)c2)o1` was tested, and the AC50 was 15.8 µM (active).
`O=C(OCCCN1CCCCC1)c1ccc(O)cc1` was tested, and the AC50 was 5.62 µM (active).
In the case of `COc1cc(N)c(Cl)cc1C(=O)OCCCN1CCCCC1`, the AC50 is reported as 0.126 µM (active).
`CCN(CC)CCOC(=O)c1cc(Cl)c(N)cc1OC` was tested, and the AC50 was 15.8 µM (active).
In the case of `CCN(CC)CCCCCCCCOC(=O)c1cc(OC)c(OC)c(OC)c1`, the AC50 is reported as 31.6 µM (active).
`CCCOc1cc(N)ccc1C(=O)OCCN(CC)CC` was tested, and the AC50 was 2 µM (active).
With `COc1cccc(-c2nc(NCCNC(C)=O)c3ccccc3n2)c1` the AC50 was 3.98 µM (active).
For `COCCNc1nc(-c2cccc(OC)c2)nc2ccccc12`, the AC50 was 20 µM (active).
With `COc1cccc(-c2nc(NC3CC3)c3ccccc3n2)c1` the AC50 was 7.94 µM (active).
With `COc1ccc(-c2cc3ccccc3n2CC(O)CNCCO)cc1` (stereo not given) the AC50 was 0.562 µM (active).
With `O=C(c1cccc(F)c1)N1CCC2(CCCN(Cc3ccncc3)C2)CC1` the AC50 was 7.94 µM (active).
For `N#Cc1ccc(CN2CCC3(CC2)CCN(C(=O)c2ccncc2)CC3)cc1`, the AC50 was 6.31 µM (active).
For `O=C(c1ccco1)N1CCC2(CCCN(Cc3ccncc3)C2)CC1`, the AC50 was 3.16 µM (active).
In the case of `O=C(c1ccncc1)N1CCC2(CCCN(Cc3ccncc3)C2)CC1`, the AC50 is reported as 6.31 µM (active).
`CN1CCN(c2ncncc2-c2ccccc2Cl)CC1` was tested, and the AC50 was 12.6 µM (active).
`Cc1ccccc1-c1cncnc1N1CCN(C)CC1` was tested, and the AC50 was 12.6 µM (active).
With `COc1ccccc1-c1cncnc1N1CCN(C)CC1` the AC50 was 25.1 µM (active).
In the case of `C1COC(NC(C2CC2)C2CC2)=N1`, the AC50 is reported as 0.398 µM (active).
`O=C(CSc1nnnn1-c1ccccc1)NCc1cccs1` was tested, and the AC50 was 2.51 µM (active).
`Cc1cccc(-c2nc(CN3CCCC(C(=O)NC4CCCCC4)C3)c(C)o2)c1` (stereo not given) was tested, and the AC50 was 4.47 µM (active).

In order of rising activity, negative = inhibition:
1. Cn1c(=O)c2[nH]c(CSCc3ccccc3)nc2n(C)c1=O  -20.6% [at 11.4 µM]
2. O=C(O)/C=C\C(=O)Nc1ccc2c(c1)C(=O)c1cc(F)ccc1-2  -18.3% [at 11.4 µM]
3. CC(C)C(=O)N[C@@H]1CCCN1C(=O)/C=C\c1ccccc1  -16.8% [at 11.4 µM]
4. Cn1c(=O)c2[nH]c(CCCc3ccc([N+](=O)[O-])cc3)nc2n(C)c1=O  -15.3% [at 11.4 µM]
5. Nc1nc(C(=O)O)c(N=Nc2ccccc2)c(=O)[nH]1  -12.3% [at 11.4 µM]
6. CC(C)C(=O)N[C@H]1CCCN1C(=O)/C=C\c1ccccc1  -5.27% [at 11.4 µM]
7. CSc1nnnc2ccccc12  0.441% [at 11.4 µM]
8. CN1CCN(c2ccncc2S(=O)(=O)N2CCN(C)CC2)CC1  0.642% [at 11.4 µM]
9. COc1cc(CN2CCCCC2)cc2cc(C(=O)O)c(=O)oc12  4.16% [at 11.4 µM]
10. O=C(O)[C@@H](O)c1ccc(F)cc1  4.43% [at 11.4 µM]
11. COc1ccc(Cc2ccccc2C(=O)O)c2ccccc12  11.8% [at 11.4 µM]
12. Fc1cccc(F)c1C(Nc1nncs1)Nc1nncs1  19.1% [at 11.4 µM]
13. OC[C@@H](O)[C@@H](O)[C@@H](O)[C@@H](O)c1nc2ccc(Cl)cc2[nH]1  19.4% [at 11.4 µM]

In order of falling “activity, negative = inhibition” value:
1. NS(=O)(=O)c1cc2c(cc1Cl)N[C@@H](C(Cl)Cl)NS2(=O)=O  9.05% [at 25.6 µM]
2. CCN(CC)C(=O)c1ccc(O)c(OC)c1  3.15% [at 25.6 µM]
3. C[C@@H]1O[C@H](O[C@@H]2[C@@H](Oc3cc(O)c4c(c3)O[C@H](c3ccc(O)cc3)CC4=O)O[C@@H](CO)[C@@H](O)[C@H]2O)[C@@H](O)[C@H](O)[C@@H]1O  2% [at 25.6 µM]
4. CC(=O)C[C@H](c1ccc([N+](=O)[O-])cc1)c1c(O)c2ccccc2oc1=O  0.38% [at 25.6 µM]
5. CC1(C)NC(=O)N(c2ccc([N+](=O)[O-])c(C(F)(F)F)c2)C1=O  -2.63% [at 25.6 µM]
